# USP28 block: blocks human USP28 ubiquitin-rhodamine cleavage | Q96RU2 | purified USP28, Ub-rhodamine cleavage fluorescence, 30 min | inhibition, % at 25 µM | 47,000 compounds, 3% hits | AID 1645857
# USP8 block: inhibitors of human USP8 deubiquitinase; AID 1645853; purified USP8, Ub-rhodamine cleavage fluorescence, 30 min; 47,000 compounds, 4.2% hits; P40818; inhibition, % at 20 µM
# USP30 block: inhibitors of human USP30 deubiquitinase; Q70CQ3; purified USP30, Ub-rhodamine cleavage fluorescence; inhibition, % at 25 µM; 47,000 compounds, 5.3% hits
# USP17 inh: human USP17-like deubiquitinase inhibition; A8MUK1; purified USP17, Ub-rhodamine cleavage fluorescence, 3 h; inhibition, % at 50 µM; 47,000 compounds, 6.5% hits; AID 1645855
# * marks the source's active call; other numbers are inactive results; i = inactive; . = no result given. Sampled rows, rich in hits. Any-hit rate of the full collection: about 13%. Rule as the data show it: active = inhibition above about 30%; inactive = the rest.
SMILES,USP28 block,USP8 block,USP30 block,USP17 inh
COc1cccc(NS(=O)(=O)c2cc(-c3cc(C)no3)ccc2OC)c1,7,-15,8,12
COc1ccc(OC)c(CCNC(=O)CCC2=NS(=O)(=O)c3ccc(C(F)(F)F)cc3N2)c1,18,58*,33*,77*
c1ccc(COC2C[C@@H]3CN(Cc4cncs4)C[C@@H]3C2)cc1 (stereo partly specified),0,-13,-8,-12
O=C(Nc1ccc(F)cc1)c1ccc2c(c1)C1C3CCC(C3)C1C(c1ccccc1)N2 (stereo unspecified),3,8,32*,2
Clc1cccc(CN2CCc3nc(N4CCOCC4)ncc3C2)c1,-34,-107,-111,-63
O=C(COC(=O)c1ccccc1OCc1ccccc1)Nc1ccc(Cl)cc1,36*,12,34*,21
CC(=O)N1CC2(CCN(C(=O)C(C)(C)C)CC2)Nc2ccccc21,-15,32*,-30,25
O=C(Nc1ccc(F)cc1F)c1ccc(-c2nc(-c3ccc(F)cc3)cs2)cc1,3,14,2,3
COc1cc2oc(=O)cc(CN3CCCCC3)c2cc1OC,-4,3,2,45*
O=C(c1cc2cc(F)ccc2s1)N1CCCC1c1ccc2c(c1)OCCCO2 (stereo unspecified),-26,-25,-103,-52
Cc1nnc2ccc(-c3ccc(NS(=O)(=O)c4ccccc4F)cc3)nn12,17,23,23,43*
CC(=O)Nc1c2sscc-2[nH]c1=O,4,0,70*,-20
Cc1cc(Cl)ccc1NC(=O)CCS(=O)(=O)c1ccc2c(c1)OCC(=O)N2,-9,1,-8,34*
Cc1ccccc1OCCSc1nc2ccccc2n1CC(=O)NC1CC1,7,25,50*,31*
Cc1cccc(C(=O)NC(NC(=O)c2cccc(C)c2)c2ccccc2F)c1,16,57*,43*,.
COc1ccc(-c2cc(-c3nnc(CSc4nc5ccccc5n4C)o3)c3ccccc3n2)cc1OC,17,3,0,58*
CC(C)c1ccc(S(=O)(=O)N2CCCC(c3nc(-c4cccnc4)no3)C2)cc1 (stereo unspecified),21,3,82*,52*
O=c1[nH]c2ccc(S(=O)(=O)N(Cc3ccc(F)cc3)C3CC3)cc2[nH]1,-2,-5,12,2
COc1ccc(-c2cc(C(C)=O)c(C)n2CCC(=O)Nc2ccc(C)cn2)cc1,-43,-19,-132,-44
O=C(Nc1nc2c(s1)CCCC2)c1cn(-c2ccccc2)nc1-c1ccccc1,11,28,4,18
CCOc1ccc(NS(=O)(=O)c2ccc(NC(=O)Nc3ccccc3)cc2)cc1,49*,45*,83*,10
CC(C)CNc1nc2c(cc1C(=O)NCC1CC1)CCNCC2,12,-23,45*,0
COc1ccc(C(NS(=O)(=O)c2ccc(S(=O)(=O)N3CCOCC3)cc2)c2ccccc2)cc1 (stereo unspecified),12,-30,36*,9
COc1cccc(NC(=O)C2CC(=O)Nc3nc(SCc4ccccc4)nn32)c1 (stereo unspecified),12,8,21,5
Cc1cc(C)c(C(=O)CSc2nnc(-c3cccnc3)n2C)cc1C,-2,4,2,0
SMILES,USP28 block,USP8 block,USP30 block,USP17 inh
COc1ccc(-c2nnc(SCC(=O)Nc3ccc4[nH]c(=O)[nH]c4c3)n2C)cc1,1,38*,5,13
COc1cccc(N2CCN(c3ccc4nnc(CCC(=O)NCC5CCCO5)n4n3)CC2)c1 (stereo unspecified),-18,1,-18,-5
O=C(c1cn(Cc2ccccc2)nc1-c1cccnc1)N1CCCc2ccccc21,-63,-3,-333,-32
O=C(c1cc2cc(Cl)ccc2o1)N1CCC1,.,-4,.,8
O=C(NC1CCCCC1)c1ccc(Oc2ccc(C(=O)NC3CCCCC3)cc2)cc1,0,0,-4,0
CC(C)c1nc2c(c(=O)c3ccccc3n2C)c(=O)n1CCc1ccccc1,35*,1,50*,4
O=C1Oc2nc3ccccc3cc2CN1Cc1ccco1,16,3,17,52*
COc1ccc(CNc2nc3ccccc3n2Cc2ccccc2)cc1,23,20,18,22
O=C(NC1CC1)c1ccc2c(=O)nc3c(-c4cccc(F)c4)n[nH]n3c2c1,-6,-2,-5,0
CC1=C(c2ccc(F)cc2)S(=O)(=O)NC1=NCC(=O)Nc1c(C)cccc1C,2,0,14,17
COc1cccc(N2CCN(c3ccc4nnc(CCC(=O)N5CCc6ccccc6C5)n4n3)CC2)c1,39*,11,48*,72*
O=C(c1ccccc1)N(Cc1ccncc1)c1nc2ccc(Cl)cc2s1,14,24,4,11
COc1cccc(CNC(=O)Cc2cccc3ccccc23)c1,0,14,-55,7
O=C(CN1C(=O)COc2ccc(S(=O)(=O)N3CCCCCC3)cc21)NCc1ccco1,3,3,7,-6
Cc1cc(C)cc(OC(C)C(=O)Nc2ccc3nsnc3c2)c1 (stereo unspecified),7,24,5,13
O=C(NC(c1ccccc1)c1nnc(-c2ccccc2)o1)c1ccccc1Cl (stereo unspecified),7,0,32*,39*
COc1ccc(C(=O)Nc2nc(-c3ccc4c(c3)NC(=O)CO4)c(C)s2)cc1OC,-4,5,6,58*
CC1CCN(C(=O)CSc2nc(N)c3c4c(sc3n2)CN(C)CC4)CC1,-38,-6,-234,-37
Cc1cnnn1-c1ccc(C(=O)Nc2ccc(Cl)cc2)cc1,50*,5,58*,45*
Cn1cccc1C(=O)N1CCO[C@H]2C(Cn3cccn3)CC[C@@H]21 (stereo partly specified),-13,-371,-17,-36
C=C1CCC[C@]2(C)C[C@H]3OC(=O)C(CNCCc4ccc(OC)c(OC)c4)[C@H]3CC12 (stereo partly specified),7,-42,46*,-11
O=C(Nc1ccc2c(c1)OCO2)c1cc(-c2ccc(Cl)cc2)nc2ccccc12,1,-57,-19,-1
COc1cc(O)c2c(=O)c(-c3ccc(O)cc3)coc2c1,30*,35*,14,73*
CCNC(=O)c1ccc(N2CCNCC2)c(NS(=O)(=O)c2cc(C)ccc2C)c1,4,36*,1,3
Cc1cccc(NC(=O)Cn2c3ncccc3c(=O)n2-c2ccccc2)c1,12,1,3,0
Cc1cccc(Nc2nc3c(S(=O)(=O)c4ccc(C(C)(C)C)cc4)nnn3c3ccccc23)c1C,-1,23,-16,9
COC(=O)c1cc2sccc2n1CC(=O)Nc1ccc(OC)c(OC)c1OC,6,-5,-56,-3
